Assay outcomes deposited in PubChem by several laboratories.
Compounds with a hit are over-represented: about 32% of the library has one in this group of screens.
PostGolgi ctrl: growth inhibition of yeast control strain, primary screen, counter-screen for post-Golgi transport modulator project; efflux-deficient yeast background strain, growth absorbance A615, 16 h; inhibition, % at 10 µM; actives 5% (n = 98,000); AID 738, 2007
CYP2C19 act: human CYP2C19 activators, primary screen, biochemical, luminescence. Cytochrome P450 2C19 (Homo sapiens), P33261. recombinant CYP2C19, luciferin-H EGE luminescence; stronger effect = higher value; 0 = fully inhibited enzyme, 1 = untreated enzyme. activation factor at 5 µM. 96,000 tested, under 10 active. AID 1025, 2008;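 active = activation factor of at least 2 at 5 µM in the primary screen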
CYP2C9 act: human CYP2C9 activators, primary screen, biochemical, luminescence. actives 1.4% (n = 96,000). activation factor at 5 µM. Cytochrome P450 2C9 (Homo sapiens), P11712. recombinant CYP2C9, luciferin-H conversion; stronger effect = higher value; factor 1 = untreated enzyme, 0 = blocked;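 active = activation factor of 2 or more for CYP2C9 at a 5 µM dose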
Target sequence (P11712 whole entry, looked up): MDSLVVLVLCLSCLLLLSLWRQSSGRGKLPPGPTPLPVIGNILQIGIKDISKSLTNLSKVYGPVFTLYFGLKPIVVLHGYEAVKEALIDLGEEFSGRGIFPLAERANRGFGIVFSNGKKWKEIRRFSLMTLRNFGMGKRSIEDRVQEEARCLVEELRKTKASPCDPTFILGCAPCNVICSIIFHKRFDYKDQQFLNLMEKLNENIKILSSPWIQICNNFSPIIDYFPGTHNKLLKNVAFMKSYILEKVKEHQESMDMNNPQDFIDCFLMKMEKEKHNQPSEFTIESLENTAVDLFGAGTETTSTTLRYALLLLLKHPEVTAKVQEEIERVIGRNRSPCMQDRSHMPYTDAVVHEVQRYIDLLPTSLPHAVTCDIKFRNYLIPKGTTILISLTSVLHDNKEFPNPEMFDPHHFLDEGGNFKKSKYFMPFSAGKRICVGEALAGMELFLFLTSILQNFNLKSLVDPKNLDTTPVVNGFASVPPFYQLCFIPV
CYP2C19 inhib: blockers of cytochrome P450 2C19 activity – biochemical, luminescence, ADME assay, primary screen | P33261 | CYP2C19 Supersomes, luciferin-H EGE luminescence, 30 min | inhibition, % at 5 µM | actives 21% (n = 96,000) | AID 778, 2007;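 active = CYP2C19 inhibition above a set limit at 5 µM in the primary screen, cut at about 50% in these data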
PostGolgi yeast: phenotypic screen on post-Golgi transport, primary screen | inhibition, % at 10 µM | actives 0.9% (n = 98,000) | post-Golgi transport phenotypic cell assay;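 also: yeast cells grown in 1536-well plates; yeast grown about 18 h at 30C before absorbance read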
CYP2C9 inh: blockers of cytochrome P450 2C9 activity – biochemical, luminescence, ADME assay, primary screen | AID 777, 2007 | P11712 | CYP2C9 Supersomes, luciferin-H conversion | inhibition, % at 5 µM | actives 20% (n = 96,000);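 active = blocking of liver enzyme CYP2C9 beyond about 50% at 5 µM, limit read from the data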
A number is an active result; – = inactive; · = no result shown. Rule as the data show it, unless noted: active = inhibition above about 30%; inactive = the rest.

SMILES	PostGolgi ctrl	CYP2C19 act	CYP2C9 act	CYP2C19 inhib	PostGolgi yeast	CYP2C9 inh
O=C(Cn1nnc(-c2ccc(S(=O)(=O)N3CCCC3)cc2)n1)NCC1CCCO1 (stereo not drawn)	–	–	–	–	34	70
O=C(Cc1ccccc1)Nc1ccccc1N1CCOCC1	–	–	–	–	–	–
O=C1OC(NC(=O)c2ccccc2)C(n2cc(CO)nn2)=C1Cl (stereo not drawn)	–	–	–	–	–	66
COc1cccc(Cn2c(Oc3ccccc3)nc3c2c(=O)n(C)c(=O)n3C)c1	–	–	–	–	–	84.9
CC(Oc1ccc(Cl)cc1)c1ccnn1S(=O)(=O)c1ccccc1 (stereo not drawn)	–	–	–	82.1	–	–
O=S(=O)(c1ccc2c(c1)OCCO2)N1CCC(O)(c2ccc(Cl)cc2)CC1	–	–	–	98	–	–
CCOc1ccccc1OCC(=O)NCc1ccco1	–	–	–	65	–	–
CSc1nc(Cc2ccc(Cl)cc2)nc2ccccc12	–	–	–	–	–	–
O=C(O)c1ccc(-c2ccccc2Cl)o1	–	·	·	·	–	·
CCOC(=O)Nc1sc2nc(C)cc(C)c2c1-n1cccc1	41	–	–	–	–	66
COc1ccc(-n2c(COc3ccccc3)nnc2SCC(N)=O)cc1	–	–	–	63	–	–
C=CCNC(=O)C12CC3(C)CC(C)(CC(C)(C3)C1)C2	–	–	–	54	–	–
CC(OC(=O)c1cc2sccc2n1C)C(=O)NCc1cccs1 (stereo not drawn)	–	–	–	–	–	77
CCN1C(=O)c2cccc3c(S(=O)(=O)Nc4ccccc4)ccc1c23	–	–	–	60	–	100
CC(=O)Nc1ccc(C(=O)CSc2nnnn2C(C)C)cc1	–	–	–	–	–	–
COCCNC(=O)c1onc(CSc2ccc(C)c(C)c2)c1C(=O)O	–	–	–	–	–	–
Cn1c(=O)c2cc(S(=O)(=O)Nc3cccc(F)c3)ccc2n(C)c1=O	–	–	–	76.3	–	83.2
CCOc1ncccc1C(=O)OCC(=O)Nc1cc(C(=O)OC)ccc1C(=O)OC	·	–	–	–	·	–
C/C(N)=C(/C#N)C(=O)CSc1nnc(-c2ccccc2Br)o1	–	–	–	95.5	–	–
CC(=O)SC(C)CC(=O)NCc1ccccc1 (stereo not drawn)	–	–	–	–	–	–
CCCn1nnnc1SCC(=O)NCc1ccc2c(c1)OCO2	–	–	–	66	–	53
COc1ccc(NC(=O)CN2CCC(n3c(C)nc4cc(F)ccc43)CC2)c(OC)c1	–	–	–	–	–	–
COc1ccc(-n2c(Cn3c(=O)sc4ccccc43)nnc2SCC(=O)N2CCCC2)cc1	–	–	–	–	–	–
CCS(=O)(=O)N1CCN(C(=O)c2ccc(-c3ccccc3)cc2)CC1	–	–	–	–	–	–
O=C(CSc1nc2cc(Cl)ccc2s1)N1CCN(C(=O)c2ccco2)CC1	–	–	–	86	–	86
SMILES	PostGolgi ctrl	CYP2C19 act	CYP2C9 act	CYP2C19 inhib	PostGolgi yeast	CYP2C9 inh
Cc1cnc(C(=O)OCC(=O)N2c3ccccc3NC(=O)C2(C)C)cn1	–	–	–	–	–	–
Cn1c(=O)c2c(ncn2CC(=O)Nc2ccccc2)n(C)c1=O	–	–	–	–	–	–
CC1(C)N=C(c2ccc(Cl)cc2)C(=O)N1	–	–	–	87	–	–
O=C(Cc1coc(-c2ccc(F)cc2)n1)N1CCOCC1	–	–	–	50.5	–	51.8
O=C(CCC(=O)OCC(=O)c1ccc(F)cc1)NC1CCCCC1	–	–	–	–	40.0	–
CN=C1SC(CC(=O)Nc2ccccc2F)C(=O)N1C (stereo not drawn)	–	–	–	–	–	–
O=C(CCCn1c(=S)[nH]c2ccccc2c1=O)NC1CCCC1	–	–	–	–	–	–
